# Assay results reported in PubChem BioAssay AID1159580 (chemical genetic matrix, 2015).
# The whole screen tested about 5,500 compounds, of which about 2,000 (36%) were called active. Roughly 18% stayed inconclusive and do not appear here. The list shows a part of the results. Unmarked numbers belong to inactive results. Rule as the data show it: active = normalized growth mostly below about 0.91 (no sharp cut-off); inconclusive = no clear call, values can overlap the other calls; inactive = mostly above about 0.92.
# Experiment: chemical genetic growth profiling, strain panel (AID 1159580);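 also: tested at 20 µM; growth read once vehicle control cultures reached saturation at 30 °C; 1 = growth at the plate median or of vehicle wells; lower values mean less growth of the strain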
# Conditions: growth OD
# [1] = S. cerevisiae deletion strains, locus YDL101C, strain DUN1, hits give low values
# [2] = S. cerevisiae deletion strains, locus YHR030C, strain SLT2, hits give low values
compound,measurement,setting,value
CC(C)(C)c1cc(-c2cc(C(F)(F)F)[nH]n2)c2c(c1)C(C)(C)CC2,normalized growth,"S. cerevisiae deletion strains, locus YAL013W, strain DEP1, hits give low values",0.976
same,normalized growth,"S. cerevisiae deletion strains, locus YBR229C, strain ROT2, hits give low values",1
same,normalized growth,"S. cerevisiae deletion strains, locus YCL061C, strain MRC1, hits give low values",0.995
same,normalized growth,[1],1
same,normalized growth,"S. cerevisiae deletion strains, locus YDR150W, strain NUM1, hits give low values",0.874
same,normalized growth,"S. cerevisiae deletion strains, locus YEL061C, strain CIN8, hits give low values",1
same,normalized growth,"S. cerevisiae deletion strains, locus YGR078C, strain PAC10, hits give low values",1
same,normalized growth,[2],1.09
same,normalized growth,"S. cerevisiae deletion strains, locus YHR087W, strain rtc3, hits give low values",0.989
same,normalized growth,"S. cerevisiae deletion strains, locus YJR043C, strain POL32, hits give low values",0.982
same,normalized growth,"S. cerevisiae deletion strains, locus YJR075W, strain HOC1, hits give low values",0.966
same,normalized growth,"S. cerevisiae deletion strains, locus YLR039C, strain RIC1, hits give low values",0.897
same,normalized growth,"S. cerevisiae deletion strains, locus YLR058C, strain SHM2 (second series), hits give low values",1.01
same,normalized growth,"S. cerevisiae deletion strains, locus YLR085C, strain ARP6, hits give low values",1.03
same,normalized growth,"S. cerevisiae deletion strains, locus YLR262C, strain YPT6, hits give low values",0.891
same,normalized growth,"S. cerevisiae deletion strains, locus YML094W, strain GIM5, hits give low values",0.998
same,normalized growth,"S. cerevisiae deletion strains, locus YMR219W, strain ESC1, hits give low values",1
same,normalized growth,"S. cerevisiae deletion strains, locus YMR263W, strain SAP30, hits give low values",0.974
same,normalized growth,"S. cerevisiae deletion strains, locus YMR307W, strain GAS1, hits give low values",0.998
same,normalized growth,"S. cerevisiae deletion strains, locus YNL153C, strain GIM3, hits give low values",0.997
same,normalized growth,"S. cerevisiae deletion strains, locus YNL298W, strain CLA4 (second series), hits give low values",1.01
same,normalized growth,"S. cerevisiae deletion strains, locus YNL322C, strain KRE1, hits give low values",0.993
same,normalized growth,"S. cerevisiae deletion strains, locus YNR030W, strain Alg12, hits give low values",0.99
same,normalized growth,"S. cerevisiae deletion strains, locus YPL055C, strain LGE1, hits give low values",0.985
same,normalized growth,"S. cerevisiae deletion strains, locus YPL241C, strain CIN2, hits give low values",1
same,normalized growth,"S. cerevisiae deletion strains, locus YPR135W, strain CTF4, hits give low values",0.881
same,normalized growth,"S. cerevisiae strains, strain wild type, hits give low values",1.01
FC(F)(F)c1cc(-c2ccc(Cl)cc2)n[nH]1,normalized growth,"S. cerevisiae deletion strains, locus YAR019C, strain CDC15, hits give low values",0.908
same,normalized growth,"S. cerevisiae deletion strains, locus YBL105C, strain PKC1, hits give low values",0.923
same,normalized growth,"S. cerevisiae deletion strains, locus YBR135W, strain CKS1, hits give low values",0.916
same,normalized growth,"S. cerevisiae deletion strains, locus YBR136W, strain MEC1, hits give low values",0.918
same,normalized growth,"S. cerevisiae deletion strains, locus YBR160W, strain CDC28, hits give low values",0.922
same,normalized growth,"S. cerevisiae deletion strains, locus YDL017W, strain CDC7, hits give low values",0.931
same,normalized growth,"S. cerevisiae deletion strains, locus YDL028C, strain MPS1, hits give low values",0.918
same,normalized growth,[1],0.926
same,normalized growth,"S. cerevisiae deletion strains, locus YDL108W, strain KIN28, hits give low values",0.925
same,normalized growth,"S. cerevisiae deletion strains, locus YDL132W, strain cdc53, hits give low values",0.917
same,normalized growth,"S. cerevisiae deletion strains, locus YDL214C, strain PRR2, hits give low values",0.826
same,normalized growth,"S. cerevisiae deletion strains, locus YDR052C, strain DBF4, hits give low values",0.927
same,normalized growth,"S. cerevisiae deletion strains, locus YDR054C, strain cdc34, hits give low values",0.904
same,normalized growth,"S. cerevisiae deletion strains, locus YDR226W, strain ADK1, hits give low values",0.921
same,normalized growth,"S. cerevisiae deletion strains, locus YDR477W, strain SNF1, hits give low values",0.848
same,normalized growth,"S. cerevisiae deletion strains, locus YER123W, strain YCK3, hits give low values",0.789
same,normalized growth,"S. cerevisiae deletion strains, locus YER133W, strain GLC7, hits give low values",0.779
same,normalized growth,"S. cerevisiae deletion strains, locus YFL009W, strain cdc4, hits give low values",0.908
same,normalized growth,"S. cerevisiae deletion strains, locus YFL029C, strain CAK1, hits give low values",0.906
same,normalized growth,"S. cerevisiae deletion strains, locus YFR003C, strain YPI1, hits give low values",0.92
same,normalized growth,"S. cerevisiae deletion strains, locus YFR019W, strain FAB1, hits give low values",0.901
same,normalized growth,"S. cerevisiae deletion strains, locus YFR028C, strain CDC14, hits give low values",0.909
same,normalized growth,"S. cerevisiae deletion strains, locus YGR040W, strain KSS1, hits give low values",0.813
same,normalized growth,"S. cerevisiae deletion strains, locus YGR052W, strain FMP48, hits give low values",0.834
same,normalized growth,"S. cerevisiae deletion strains, locus YGR092W, strain DBF2, hits give low values",0.807
same,normalized growth,[2],0.763 (active)
same,normalized growth,"S. cerevisiae deletion strains, locus YHR079C, strain IRE1, hits give low values",0.803
same,normalized growth,"S. cerevisiae deletion strains, locus YHR082C, strain KSP1, hits give low values",0.826
same,normalized growth,"S. cerevisiae deletion strains, locus YHR205W, strain SCH9, hits give low values",0.842
same,normalized growth,"S. cerevisiae deletion strains, locus YIL147C, strain SLN1, hits give low values",0.921
same,normalized growth,"S. cerevisiae deletion strains, locus YJL095W, strain BCK1, hits give low values",0.74
same,normalized growth,"S. cerevisiae deletion strains, locus YJL128C, strain PBS2, hits give low values",0.882
same,normalized growth,"S. cerevisiae deletion strains, locus YJL157C, strain FAR1, hits give low values",0.813
same,normalized growth,"S. cerevisiae deletion strains, locus YJR016C, strain ILV3, hits give low values",0.915
same,normalized growth,"S. cerevisiae deletion strains, locus YJR066W, strain TOR1 (second series), hits give low values",0.948
same,normalized growth,"S. cerevisiae deletion strains, locus YJR066W, strain TOR1, hits give low values",0.763
same,normalized growth,"S. cerevisiae deletion strains, locus YKL048C, strain ELM1, hits give low values",0.857
same,normalized growth,"S. cerevisiae deletion strains, locus YKL067W, strain YNK1, hits give low values",0.84
same,normalized growth,"S. cerevisiae deletion strains, locus YKL101W, strain HSL1, hits give low values",0.836
same,normalized growth,"S. cerevisiae deletion strains, locus YKL193C, strain SDS22, hits give low values",0.902
same,normalized growth,"S. cerevisiae deletion strains, locus YKL203C, strain TOR2, hits give low values",0.819
same,normalized growth,"S. cerevisiae deletion strains, locus YLR113W, strain HOG1, hits give low values",0.701 (active)
same,normalized growth,"S. cerevisiae deletion strains, locus YLR133W, strain CKI1, hits give low values",0.843
same,normalized growth,"S. cerevisiae deletion strains, locus YLR403W, strain SFP1, hits give low values",0.74
same,normalized growth,"S. cerevisiae deletion strains, locus YML070W, strain DAK1, hits give low values",0.789
same,normalized growth,"S. cerevisiae deletion strains, locus YMR001C, strain CDC5, hits give low values",0.911
same,normalized growth,"S. cerevisiae deletion strains, locus YMR205C, strain PFK2 (second series), hits give low values",0.846
same,normalized growth,"S. cerevisiae deletion strains, locus YMR277W, strain FCP1, hits give low values",0.915
same,normalized growth,"S. cerevisiae deletion strains, locus YNL006W, strain LST8, hits give low values",0.935
same,normalized growth,"S. cerevisiae deletion strains, locus YNL020C, strain ARK1, hits give low values",0.841
same,normalized growth,"S. cerevisiae deletion strains, locus YNL161W, strain CBK1, hits give low values",0.913
same,normalized growth,"S. cerevisiae deletion strains, locus YNL183C, strain NPR1, hits give low values",0.756
same,normalized growth,"S. cerevisiae deletion strains, locus YNL207W, strain RIO2, hits give low values",0.897
same,normalized growth,"S. cerevisiae deletion strains, locus YNL222W, strain SSU72, hits give low values",0.91
same,normalized growth,"S. cerevisiae deletion strains, locus YNL307C, strain MCK1 (second series), hits give low values",0.853
same,normalized growth,"S. cerevisiae deletion strains, locus YOL078W, strain AVO1, hits give low values",0.903
same,normalized growth,"S. cerevisiae deletion strains, locus YOL136C, strain PFK27, hits give low values",0.803
same,normalized growth,"S. cerevisiae deletion strains, locus YOR061W, strain CKA2, hits give low values",0.869
same,normalized growth,"S. cerevisiae deletion strains, locus YOR119C, strain RIO1, hits give low values",0.826
same,normalized growth,"S. cerevisiae deletion strains, locus YOR231W, strain MKK1, hits give low values",0.747
same,normalized growth,"S. cerevisiae deletion strains, locus YOR329C, strain SCD5, hits give low values",0.912
same,normalized growth,"S. cerevisiae deletion strains, locus YPL031C, strain PHO85, hits give low values",0.824
same,normalized growth,"S. cerevisiae deletion strains, locus YPL153C, strain RAD53, hits give low values",0.829
same,normalized growth,"S. cerevisiae deletion strains, locus YPL204W, strain HRR25, hits give low values",0.798
same,normalized growth,"S. cerevisiae deletion strains, locus YPL209C, strain IPL1, hits give low values",0.916
same,normalized growth,"S. cerevisiae deletion strains, locus YPL256C, strain CLN2, hits give low values",0.677 (active)
same,normalized growth,"S. cerevisiae deletion strains, locus YPR025C, strain CCL1, hits give low values",0.917
same,normalized growth,"S. cerevisiae deletion strains, locus YPR106W, strain ISR1, hits give low values",0.901
same,normalized growth,"S. cerevisiae deletion strains, locus YPR111W, strain DBF20, hits give low values",0.892
same,normalized growth,"S. cerevisiae deletion strains, strain NNK1, hits give low values",0.902
same,normalized growth,"S. cerevisiae deletion strains, strain TSCII, hits give low values",0.911
